Compound activity: PubChem, several laboratories
Sampled rows, rich in hits. Any-hit rate of the full collection: about 3.4%.
m-calpain inh: calpain II (pig) inhibition | inhibition, % at 16 µM | AID 1236 | hit rate 0.37% among 220,000 | purified calpain II, fluorogenic peptide substrate, 30 min;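 active = inhibition above about 50%, limit read from the data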
p47phox inh: blocks human p47phox regulatory protein of NADPH oxidases | p47phox/p22phox peptide binding, fluorescence polarization, 2 h | inhibition, % at 24.7 µM | hit rate 0.53% among 220,000;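 active = inhibition above about 30%, limit read from the data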;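 note: 0% = p47phox with labelled peptide and 100% = labelled peptide alone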
Mcl1-Bid inh: disrupts binding of human Mcl-1 to Bid peptide. inhibition, % at 21.7 µM. hit rate 0.97% among 220,000. AID 1021. Q07820. TR-FRET Mcl-1/Bid-Dy647 peptide binding, 1536-well;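 active = compounds that cut the binding signal by more than half at the single screening dose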;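 note: His-tagged Mcl-1 with europium anti-His antibody binding Bid BH3 peptide; 0% = Mcl-1 plus peptide wells and 100% = peptide-only wells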
Mcl1 Noxa PPI: disrupts binding of human Mcl-1 to Noxa peptide. hit rate 1.5% among 220,000. TR-FRET Mcl-1/Noxa peptide binding, 2 h. inhibition, % at 21.7 µM. AID 1022;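 active = compounds that cut the protein-peptide binding signal by more than 50% relative to plate controls in a single-dose test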;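 note: His-tagged Mcl-1 with rhodamine Noxa BH3 peptide and terbium anti-His antibody; 0% = Mcl-1 plus Noxa peptide wells and 100% = peptide-only wells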
14-3-3 Bad PPI: disrupts binding of bovine 14-3-3 zeta to phospho-Bad peptide; hit rate 0.71% among 220,000; P63103; TR-FRET 14-3-3zeta/Dy647-pBad peptide displacement, 1 h; AID 781; inhibition, % at 21.7 µM;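 active = inhibition above about 70%, limit read from the data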;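 note: 0% = full 14-3-3 plus peptide FRET controls and 100% = background without 14-3-3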
Target sequence (P63103 whole entry, looked up): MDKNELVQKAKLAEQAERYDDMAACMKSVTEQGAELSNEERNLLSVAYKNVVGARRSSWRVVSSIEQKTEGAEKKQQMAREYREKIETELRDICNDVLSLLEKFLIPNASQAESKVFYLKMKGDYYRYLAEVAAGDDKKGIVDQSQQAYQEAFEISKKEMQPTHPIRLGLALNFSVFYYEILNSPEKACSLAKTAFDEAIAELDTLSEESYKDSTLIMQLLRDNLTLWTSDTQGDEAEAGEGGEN
Mcl-1 Bim block: inhibitors of Bim-Mcl-1 interaction, human; Bead-based flow cytometry, Bim peptide-Mcl-1 binding; hit rate 0.1% among 190,000; Q07820; inhibition, % at 10 µM; in the data active = inhibition above about 40%;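 note: 0% = no compound tracer wells and 100% = peptide blocker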
* hit, by the source's call; / = no result given; [ ] = dose if it differs, or a comment.

SMILES | m-calpain inh | p47phox inh | Mcl1-Bid inh | Mcl1 Noxa PPI | 14-3-3 Bad PPI | Mcl-1 Bim block
CC(=O)Nc1ccc(C(=O)OCC(=O)N(Cc2ccccc2)C(C)(C)C)cc1 | 6 | -16 | -17 | 5 | -9 | 0
Cc1ccc(-c2nc(N/N=C/c3ccncc3)c3ccccc3n2)cc1 | -6 | -93 | 66* | 48 | 23 | 0
CCN1CCN(Cc2ccc(NC(=O)c3ccc(C)c(NC(=O)C4=NN(c5ccccc5)C(=O)C4)c3)cc2C(F)(F)F)CC1 | -16 | 4 | -58 | 63* | 63 | /
CCC(=O)NC(c1ccc(OC)cc1)c1c(O)ccc2ccccc12 (stereo unspecified) | -83 | -4 | -8 | 5 | -18 | 0
C/C(=N\NC(=O)c1ccccc1O)C1C(=O)c2ccccc2C1=O | -10 | -30 | -92 | 66* | 10 | -1
CCCC(=O)Nc1cccc(NC(=O)c2ccc3c(c2)OCCO3)c1 | 9 | -16 | -26 | 5 | -4 | 0
C/C(=N/NC(=O)CNC(=O)c1ccccn1)c1ccc([N+](=O)[O-])cc1 | -5 | -7 | -27 | 17 | -20 | -1
COC(=O)C(=O)/C=C(\O)c1ccc(C)cc1 | 8 | -10 | -23 | 57* | 8 | -1
O=C(COC(=O)CCc1ccccc1)NC12CC3CC(CC(C3)C1)C2 | 50* | -7 | 10 | -7 | 10 | -1
O=c1n(-c2ccccc2)c(=O)n2n1CCCC2 | -41 | 4 | 7 | 0 | -13 | -1
COc1ccccc1NC(=O)CSCC(N)=O | -34 | -7 | 6 | -15 | 4 | -4
CN(C)CC(C)(C)CN=Cc1c(O)[nH]c2ccccc12 | -1 | 88* | -34 | 9 | -13 | /
O=C1C2C3C=CC(CO)(O3)C2C(=O)N1c1ccccc1-c1ccccc1 (stereo unspecified) | -13 | 1 | 5 | 53* | 8 | -14
COc1ccc(C(=O)NC(=S)NCc2ccco2)cc1 | 8 | -4 | -61 | 9 | -2 | /
CC(C)(C)c1nc(NCCN2CCOCC2)c2nnn(Cc3ccccc3Cl)c2n1 | -29 | -4 | -1 | -1 | 9 | 41*
CC(=O)Nc1cccc(C(=O)/C=C/c2ccco2)c1 | -17 | -15 | -17 | 19 | 7 | 0
CCOC(=O)c1c(/N=C/N(C)C)sc(/C=N/Nc2ccccc2)c1-c1ccc(Cl)cc1 | 22 | -37 | -17 | -7 | 17 | -1
CCCCCCCCCn1c2c(c(=N)c3c1CCC3)CCC2 | 51* | 9 | 3 | 12 | 0 | -46
COc1cccc2cc(C(N)=O)/c(=N/NC(=O)COc3ccc(Cl)cc3)oc12 | -3 | 25 | 64* | 4 | 31 | -2
CC1CCN(CCCn2c(=S)[nH]c3c(sc4ccc([N+](=O)[O-])cc43)c2=O)CC1 | -1 | 0 | -41 | 48 | -8 | 1
CC(C)(C)C(=O)Nc1nc(C2CCCN2S(=O)(=O)c2ccc(Cl)cc2)cs1 (stereo unspecified) | 12 | 11 | -19 | -8 | 71* | 2
Cc1nn(-c2ccccc2)c(Cl)c1C1C(C#N)=C(N)Oc2c1c(C)nn2-c1ccccc1 (stereo unspecified) | -31 | -3 | -26 | 60* | -5 | -2
Cc1nn(CCOc2cccc(Br)c2)c(C)c1[N+](=O)[O-] | 27 | 1 | -2 | 17 | 8 | -1
CCCCOc1ccc(Cc2c(Cl)nc(SC)nc2N2CCOCC2)cc1 | 22 | -10 | -15 | 6 | -15 | 45*
O=C(c1cnc(Cl)c(Cl)c1)N1CCC(Cc2ccccc2)CC1 | 36 | -3 | 4 | 51* | 0 | 1
CCCCc1cc(=O)oc2cc(OCc3nn[nH]n3)ccc12 | -13 | 4 | 5 | 5 | 9 | /
Cc1cccc(N=Cc2[nH]c3ccc(Br)c(Cl)c3c2O)c1 | 2 | -30 | 24 | 62* | 49 | -3
O=C(O)CSc1cc(NS(=O)(=O)c2cccc([N+](=O)[O-])c2)c2ccccc2c1O | 40 | 11 | 16 | 76* | 86* | /
Cc1cc(C)c(S(=O)(=O)N(C)CC(=O)N2CCCCC2)c(C)c1 | -22 | -9 | -18 | -15 | 6 | -1
